This note sets out measurements from PubChem BioAssay.

Test [1] deals with Albumin (Bos taurus) (UniProt P02769). Description: compounds binding labelled BSA control protein – biochemical, small-molecule microarray, Alexa647 label, 635/667 nm fluorescence, artefact control for SMM control protein annotation, profiling panel (AID 1118).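 Further: score merges 667 nm emission intensity and signal-to-noise per printed compound spot.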 The following applies: BSA-A647 binding, fluorescence 635 nm, higher = more signal.
Albumin (Bos taurus), sequence (P02769 whole entry, looked up): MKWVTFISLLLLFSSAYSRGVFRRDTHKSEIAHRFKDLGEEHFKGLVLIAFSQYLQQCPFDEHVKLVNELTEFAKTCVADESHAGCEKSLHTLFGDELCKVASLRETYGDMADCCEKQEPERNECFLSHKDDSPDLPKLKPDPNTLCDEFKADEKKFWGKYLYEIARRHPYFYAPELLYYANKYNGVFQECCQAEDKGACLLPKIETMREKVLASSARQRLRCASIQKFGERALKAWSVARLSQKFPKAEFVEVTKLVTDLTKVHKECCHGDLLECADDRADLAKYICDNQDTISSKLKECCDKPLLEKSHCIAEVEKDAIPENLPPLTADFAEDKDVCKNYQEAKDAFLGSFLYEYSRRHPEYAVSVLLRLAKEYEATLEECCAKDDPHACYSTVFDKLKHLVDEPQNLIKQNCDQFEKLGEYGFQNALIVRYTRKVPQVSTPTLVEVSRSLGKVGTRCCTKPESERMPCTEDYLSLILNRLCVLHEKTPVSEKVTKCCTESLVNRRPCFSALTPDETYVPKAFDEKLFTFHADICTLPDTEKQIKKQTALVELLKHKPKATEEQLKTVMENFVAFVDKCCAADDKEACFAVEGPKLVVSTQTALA
Test [2] can be described thus: probe aXIP binding to arrayed compounds – biochemical, NeuroSMM set, 635/667 nm fluorescence, primary screen (AID 1119).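 Further: probe is the protein aXip251-270 applied at 1 µg/mL to compound-printed slides; binding of probe to printed compounds measured as 667 nm fluorescence plus signal to noise.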 The following applies: small-molecule microarray, higher = more signal, called active from +8 up or from −8 down.
Test [3] in a line: probe aNOTCH3 binding on compound microarray – biochemical, small-molecule microarray, 635/667 nm fluorescence, primary screen (AID 1120).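 Further: probe is a biotin-tagged antibody raised against NOTCH3 rather than NOTCH3 protein; score merges spot fluorescence near 667 nm with spot signal to noise.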 The following applies: higher = more signal.
A short description of test [4]: probe aNOTCH2 binding on compound microarray – biochemical, small-molecule microarray, 635/667 nm fluorescence, primary screen (AID 1121).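 Further: score merges feature fluorescence read at 667 nm with its signal to noise.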 The following applies: higher = more signal.
Test [5] addresses Carbonic anhydrase 2 (Homo sapiens) (UniProt P00918). Description: compounds binding carbonic anhydrase 2 – biochemical, small-molecule microarray, Alexa647-labelled CAII, profiling panel (AID 1122). Particulars: CAII-A647 binding fluorescence, higher = more signal.
A short description of test [6]: COS7 lysate on small-molecule microarray, probe aHis, 635 nm (AID 1123).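 Further: z-score combines 667nm fluorescence intensity with signal-to-noise per printed compound spot.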 The following applies: COS7 cell lysate, fluorescence, higher = more signal.
Test [7] can be described thus: probe aLAP1 signal on lysate-treated microarray – cell lysate, small-molecule microarray, COS7 lysate, primary screen (AID 1124).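 Further: lysate comes from COS7 cells expressing LAP1 and is applied at 0.3 µg/mL; score merges spot fluorescence near 667 nm with signal-to-noise over triplicate slides.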 The following applies: probe aLAP1, fluorescence, higher = more signal.
Test [8] concerns Sam68 (KHDRBS1). Nature of the test: compounds binding KHDRBS1 protein – biochemical, small-molecule microarray, 635 nm fluorescence, primary screen (AID 1125).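 Further: score merges 667 nm channel intensity with signal to noise over triplicate slides.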 Particulars: higher = more signal.
The test system of test [9] is Chordin-like protein 2 (CHRDL2). Nature of the test: compounds binding chordin-like 2 – biochemical, small-molecule microarray, 635 nm fluorescence, primary screen (AID 1126).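 Further: printed compound slides probed with Chrdl2 protein at 4 µg/mL for 1 h at 4 C; score merges 667 nm emission intensity with signal to noise over three replicate slides.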 The following applies: fluorescence 635 nm, higher = more signal.
The target in test [10] is Concanavalin-A (Canavalia ensiformis) (UniProt P02866). Description: compounds binding concanavalin A lectin – biochemical, small-molecule microarray, Alexa647 label, 635 nm, artefact control for SMM control protein annotation, primary screen (AID 1127).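 Further: z combines 667 nm emission intensity with signal-to-noise across three replicate slides.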 Particulars: ConA-A647 binding fluorescence, higher = more signal.
Concanavalin-A (Canavalia ensiformis), sequence (P02866 whole entry, looked up): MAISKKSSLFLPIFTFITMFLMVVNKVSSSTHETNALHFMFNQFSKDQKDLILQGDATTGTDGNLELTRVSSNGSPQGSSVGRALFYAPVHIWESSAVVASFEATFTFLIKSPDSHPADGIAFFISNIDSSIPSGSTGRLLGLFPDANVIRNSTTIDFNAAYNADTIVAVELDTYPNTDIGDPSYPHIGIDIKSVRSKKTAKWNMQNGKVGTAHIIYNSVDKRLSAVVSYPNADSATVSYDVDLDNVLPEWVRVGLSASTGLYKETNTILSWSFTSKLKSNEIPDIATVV

Activity calls are given as the source filed them.

With `C#CCCCON=C1C[C@@H](O)[C@@H](O)[C@@H]2[C@@H]3C(=O)N(c4cccc(Oc5ccccc5)c4)C(=O)[C@@H]3CC[C@H]12`, the composite z-score in [1] was -0.302; in [3] it was -0.373; in [4], -0.14; in [5] it was 0.709; in [6], 0.0922; in test [7], 0.762. Also, the composite z-score in test [8] was -0.582; in test [9], -0.771; in test [10], -0.387. The composite Z-score in test [2] was 1.27 (inactive).

Take `CC(C)CON=C1C[C@@H](O)[C@@H](O)[C@@H]2[C@@H]3C(=O)N(C(C)(C)C)C(=O)[C@@H]3CC[C@H]12`: the composite z-score in test [1] is -0.135; in test [3] it was 0.0039; in test [4], -0.124; in [5] it was 0.11; in test [6] it was 1.36; in test [7] it was 0.057. Also, the composite z-score was 1.01 in test [8], 0.297 in test [9] and -1.23 in [10]. Further, the composite Z-score in test [2] is 0.3 (inactive).

Consider `C#CCCCON=C1[C@H]2CCn3c(=O)n(C)c(=O)n3[C@H]2[C@H](O)[C@@H]2O[C@H]12`, for which the composite z-score in test [1] is -0.213; in test [3] it was -0.0304; in test [4], -0.169; in test [5], -0.053; in test [6], 0.0971; in test [7], 0.723. In addition, the composite z-score in test [8] was found to be 0.406; in [9] it was 0.833; in [10], 0.543. Further, in test [2], the composite Z-score was -0.496 (inactive).

Take `CO[C@@H]1COC(=O)CC=C[C@@H](C)[C@H](OC)COC(=O)[C@@H](C)COC(=O)CC=C[C@H]1C`: the composite z-score in [1] is -0.797; in test [3] it was -0.055; in test [4], -0.124; in test [5], -0.679; in test [6], -0.824; in test [7], -0.0936. Moreover, the composite z-score in [8] was -0.983; in test [9] it was 1.47; in test [10], -0.423. For the same molecule, the composite Z-score in [2] was 0.0068 (inactive).

For `O=C1C2=CC[C@H]3C(=O)N(c4cccc(Oc5ccccc5)c4)C(=O)[C@H]3[C@H]2[C@H](O)[C@@H]2O[C@H]12`, the composite z-score in test [1] was -0.0451; in [3], 0.0179; in test [4] it was -0.132; in test [5], -0.146; in test [6], 0.19; in test [7], -0.0224. Further, the composite z-score in [8] is 0.645; in [9], 0.625; in [10], 0.443. Besides, the composite Z-score in test [2] is -0.0708 (inactive).

In the case of `CC(C)=NO[C@H](C)c1cn([C@H](CO)Cc2ccccc2)nn1`, the composite z-score in [1] was 0.364; in test [3], -0.0932; in [4], -0.123; in test [5], 0.13; in test [6], 0.559; in [7], -0.536. In addition, the results for the composite z-score in test [8], in test [9] and in [10] were 0.444, -0.0691 and 1.1, respectively. For the same molecule, in test [2], the composite Z-score is -0.178 (inactive).

Take `CC(=O)OC[C@H]1O[C@H](C#Cc2ccccc2)C=C[C@@H]1OC(C)=O`: the composite z-score is 0.243 in test [1]; -0.0328 in test [3]; -0.136 in test [4]; 0.0239 in test [5]; 0.214 in test [6]; 0.17 in test [7]. Besides, the composite z-score in test [8] was 0.182; in test [9], 0.965; in test [10], -0.0189. For the same molecule, the composite Z-score in [2] is -0.005 (inactive).

For `COc1cccc([C@H]2Oc3ccc(OC)cc3C(=NO[C@@H]3O[C@H](COC(C)=O)[C@@H](OC(C)=O)[C@H](OC(C)=O)[C@H]3OC(C)=O)[C@@H]2O)c1`, the composite z-score in test [1] was 0.0351; in test [3], -0.0598; in test [4] it was -0.141; in test [5], -0.403; in test [6], 0.1; in test [7] it was 0.474. The composite z-score is 0.153 in test [8], -0.0174 in test [9] and -0.143 in test [10]. The composite Z-score in test [2] was 1.25 (inactive).

As for `CC(C)CON=C1C[C@@H](O)[C@@H](O)[C@@H]2[C@@H]3C(=O)N(Cc4ccc5c(c4)OCO5)C(=O)[C@@H]3CC[C@H]12`, the composite z-score in test [1] was 0.768; in test [3], -0.0288; in test [4] it was -0.115; in [5], 0.625; in test [6], 0.676; in test [7] it was -0.358. Also, the composite z-score in [8] stood at 1.34; in test [9] it was 0.0987; in test [10], 0.957. In addition, the composite Z-score in test [2] is -0.275 (inactive).

As to `CCc1cc2c(nc1CC)CCN(CCC(C)=NO[C@@H](C)c1cn([C@H](CO)Cc3ccccc3)nn1)C2`, the composite z-score was -0.0957 in test [1]; -0.0072 in test [3]; -0.0956 in test [4]; 0.317 in test [5]; -0.0909 in [6]; 0.12 in [7]. Moreover, the composite z-score was -0.0161 in [8], 0.231 in [9] and 0.0209 in test [10]. For the same molecule, the composite Z-score in [2] was 0.117 (inactive).

For the molecule `COc1cccc([C@H]2Oc3ccc(OC)cc3C(=NOC(C)CN3CCCCc4nc(C)c(C)cc43)[C@@H]2O)c1` (stereo not given in full), the composite z-score in test [1] was 0.604; in test [3], 0.0876; in [4], -0.106; in [5], 0.293; in test [6], 0.47; in test [7], -0.456. The composite z-score in [8] is 0.523; in [9], 0.267; in [10], 0.653. Moreover, the composite Z-score in test [2] was -0.352 (inactive).

`CC(C)(C)N1C(=O)[C@H]2[C@H]3[C@H](O)[C@H](O)CC(=O)[C@H]3CC[C@H]2C1=O`: the composite z-score in test [1] was 0.472; in [3], -0.0581; in test [4], -0.155; in test [5], 0.0658; in test [6], 0.165; in [7], 0.206. The values for the composite z-score in test [8], in test [9] and in test [10] were 0.892, 0.357 and 0.673, respectively. Besides, the composite Z-score in [2] is 0.403 (inactive).

For `O=C1C=C[C@@H](O)[C@@H]2[C@@H]3C(=O)N(C[C@@H]4CCCO4)C(=O)[C@@H]3CC[C@@H]12`, the composite z-score in test [1] was 0.0654; in test [3] it was -0.125; in [4], -0.112; in [5], -0.121; in test [6], -0.17; in [7], 0.421. In addition, the composite z-score was 0.258 in test [8], 0.458 in test [9] and 0.332 in [10]. In addition, the composite Z-score in test [2] is 0.681 (inactive).

Consider `Cc1cc2c(nc1C)CCCN2CC(O)CN1CCCc2nc(C)c(C)cc21`, for which the composite z-score is -0.293 in [1]; 0.308 in test [3]; 0.054 in [4]; 0.798 in test [5]; 1.21 in test [6]; 0.446 in [7]. Also, the composite z-score in test [8] came out at 0.651; in [9], 0.633; in test [10], 0.879. Besides, in test [2], the composite Z-score was 2.34 (inactive).

Turning to `CCN1C(=O)[C@H]2[C@H]3[C@H](O)[C@H](O)CC(=NOCC(C)C)[C@@H]3CC[C@H]2C1=O`, the composite z-score in test [1] is 0.612; in [3], 0.179; in test [4], -0.126; in test [5], 0.459; in [6], 1.1; in test [7], -0.202. The composite z-score was 1.3 in test [8], 0.72 in test [9] and 0.0131 in [10]. For the same molecule, the composite Z-score in test [2] is -0.0562 (inactive).

For `C#CCCCON=C1C[C@@H](O)[C@@H](O)[C@@H]2[C@@H]3C(=O)N(c4ccc(F)cc4F)C(=O)[C@@H]3CC[C@@H]12`, the composite z-score in test [1] was 0.373; in [3], -0.113; in test [4], -0.0569; in test [5] it was -0.15; in [6], -0.366; in [7] it was 0.202. Further, the composite z-score in test [8] came to 0.428; in [9], 0.217; in test [10], 0.505. For the same molecule, the composite Z-score in test [2] was -0.302 (inactive).

`CC(C)CON=C1C[C@@H](O)[C@@H](O)[C@@H]2[C@@H]3C(=O)N(C[C@@H]4CCCO4)C(=O)[C@@H]3CC[C@@H]12`: the composite z-score in test [1] was 0.268; in test [3], -0.0967; in test [4], -0.14; in test [5] it was 0.165; in [6], 0.421; in [7], 0.419. The composite z-score in test [8] was 0.12; in test [9], -0.39; in [10] it was -0.339. In test [2], the composite Z-score is 0.223 (inactive).
